A short description of assay [1]: Cell Viability - BJ (AID 421; calls by dose curve;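 note: potency is the fitted concentration of half-maximal effect; cells exposed to compound for 40 hours at 37 °C before readout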). The settings on record: BJ fibroblast viability, qHTS. An outline of the steps:
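Luminescent ATP signal (CellTiter-Glo, 20 min at room temperature) served as the read-out of viable BJ cells after 40 hours of compound treatment. Responses were scaled between DMSO and 100 uM tamoxifen, and AC50 values were obtained by Hill modeling.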

Assay [2] can be described thus: Cell Viability - Jurkat (AID 426;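 active = dose-dependent loss of cell ATP signal giving a full or clear fitted curve, ranked by lower potency value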; note: potency is the fitted concentration of half-maximal effect). The settings on record: qHTS. A digest of the protocol:
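qHTS, 1536-well; Jurkat E6-1, 5000 cells/well, complete medium; cpd 40 hr, 37 °C; CellTiter-Glo 20 min RT; luminescence. AC50 by Hill fit.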
(Quantitative high-throughput screening tests each substance at several concentrations.)

Assay [3] can be described thus: Cell Viability - Hek293 (AID 427;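 active = compounds whose dose-response curve shows a full or clear partial loss of cell viability, called from curve shape rather than a numeric limit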;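 note: potency is the fitted concentration of half-maximal effect; cells exposed to compound for 40 hours at 37 °C before reading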). The note with it: qHTS. A digest of the protocol:
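Luminescent ATP read-out (CellTiter-Glo, 20 min RT) after 40 hr compound exposure at 37 °C in complete medium. Signal normalized to DMSO (basal) and 100 uM tamoxifen (100% inhibition); concentration-response fitted with the standard Hill equation to give AC50.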

A short description of assay [4]: Cell Viability - MRC5 (AID 434; calls by dose curve;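 note: potency is the fitted concentration of half-maximal effect; potency reflects cytotoxicity seen as loss of intracellular ATP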). The settings on record: MRC5 lung fibroblast viability, qHTS. An outline of the steps: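 qHTS cytotoxicity in human lung fibroblast MRC5 cells; 40 hr treatment, 37 °C; cellular ATP by luciferase luminescence; DMSO = 0%, 100 uM tamoxifen = 100% inhibition; Hill-fit AC50.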
A short description of assay [5]: Cell Viability - SK-N-SH (AID 435; calls by dose curve;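 note: potency is the fitted concentration of half-maximal effect; compound exposure lasted 40 h at 37 °C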). The note with it: SK-N-SH neuroblastoma cell viability qHTS. An outline of the steps:
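SK-N-SH human neuroblastoma cells (1500/well) were exposed to compounds in complete medium for 40 h at 37 °C, and intracellular ATP was then measured by CellTiter-Glo luminescence. AC50 was taken from Hill fits, normalized to DMSO and 100 uM tamoxifen.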

Assay [6] deals with Mitogen-activated protein kinase 10 (Mus musculus) (UniProt Q61831). As to the kind of experiment: JNK3 AlphaScreen Assay (AID 530; active = well fitted curve in either direction with a large enough effect, not every such curve was filed as active;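 note: kinase came from lysate of stimulated human HepG2 cells; signal reports phosphorylation of biotinylated GST-cJun 1-79 at Ser73 with 10 µM ATP; % is set by controls: 0 for no effect and ±100 for the full control effect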). The settings on record: JNK3 lysate, c-Jun phosphorylation; series mostly up to 57.1 µM. A digest of the protocol: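 Compound titrations were preincubated 15 minutes at room temperature with substrate, antibody and pre-activated JNK3-containing HepG2 lysate. Reactions were started with 10 uM ATP and stopped with EDTA-containing bead buffer for AlphaScreen detection.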
On the technique in general: In Alpha technology, singlet oxygen from a donor bead excites a nearby acceptor bead.

Assay [7] can be described thus: Cell Viability - NIH 3T3 (AID 541).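 For activity change, negative = cytotoxicity: plate controls were DMSO alone for no effect and tamoxifen positive control for full effect.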 Note: nearly all actives have a fitted effect of over 25% in size. Note: potency is the fitted concentration of half-maximal effect. The note with it: NIH 3T3 cell viability, qHTS; activity change, negative = cytotoxicity: at 92.2 µM (top of the series). A digest of the protocol: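 Luminescent ATP signal (CellTiter-Glo) served as the viability read-out after NIH 3T3 cells were exposed to compounds over a concentration range for 40 hr at 37 °C. Hill-equation modelling of concentration-response data gave AC50.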

Assay [8] can be described thus: Cell Viability - HUV-EC-C (AID 542). For activity change, negative = cytotoxicity: % is set by controls: 0 for no effect and ±100 for the full control effect. Note: nearly all actives have a fitted effect of over 35% in size. Note: potency is the fitted concentration of half-maximal effect. The note with it: HUV-EC-C endothelial cell viability, qHTS; series mostly up to 92.2 µM. A digest of the protocol:
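qHTS cytotoxicity: HUV-EC-C, 1000 cells/well, 5 hr settle, compound 40 hr 37 °C, CellTiter-Glo, luminescence. AC50 via Hill equation.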

The nature of assay [9]: Cell Viability - H-4-II-E (AID 543). Note: nearly all actives have a fitted effect of over 35% in size. Note: potency is the fitted concentration of half-maximal effect. The note with it: H-4-II-E rat hepatoma viability; series mostly up to 92.2 µM. A digest of the protocol:
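Luminescent ATP signal (CellTiter-Glo) served as the viability read-out, with cytotoxicity seen as a concentration-dependent ATP drop. Cells were treated for 40 hours in complete medium. AC50 values derive from Hill-equation modelling.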

The nature of assay [10]: Cell Viability - Renal Proximal Tubule (AID 545).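 Note: 0% = DMSO only and -100% = 100 µM tamoxifen; nearly all actives have a fitted effect of over 40% in size.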 The note with it: renal proximal tubule cells viability, primary cells of rat origin; activity change, negative = cytotoxicity: at 91.7 µM (top of the series). A digest of the protocol: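 Primary rat renal proximal tubule cells (1000/well) were treated with compounds for 40 hr at 37 °C in complete medium. Intracellular ATP was measured by CellTiter-Glo luminescence, and AC50 values came from Hill-equation fits of concentration-response data.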

Assay [11] can be described thus: Cellular Toxicity (caspase-3) HepG2 (AID 654).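 Note: cells exposed to compound for 16 hours before reading; 0% = DMSO alone and 100% = caspase signal from 100 µM tamoxifen.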 The note with it: HepG2 caspase-3 activation, luminescence; series mostly up to 92.2 µM. An outline of the steps: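 Cells plated 5 hr at 37 °C, compound added, incubated 16 hr at 37 °C. Caspase-Glo 3/7 reagent followed, 20 min at room temperature, then luminescence read. Activation scored as signal increase; AC50 from Hill fit.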

A short description of assay [12]: Cellular Toxicity (caspase-3) Jurkat (AID 655).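 Note: cells exposed to compound for 16 h at 37 °C before reading.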 The settings on record: Jurkat caspase-3 activation, luminescence; series mostly up to 92.2 µM. A digest of the protocol:
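Jurkat cells (5000/well) in complete medium were treated with compounds for 16 hr at 37 °C, then Caspase-Glo 3/7 luminescence was read after 20 min at room temperature. Data normalized to DMSO (basal) and 100 uM tamoxifen (100%); AC50 from Hill fit.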

Assay [13] has as its target Glucocorticoid receptor (Homo sapiens) (UniProt P04150). In words: GR-GFP Redistribution (AID 450;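 active = compounds whose dose series gives a full or clear partial fitted curve of increased nuclear translocation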; note: potency is the fitted concentration of half-maximal effect). The settings on record: U2OS GR-GFP nuclear translocation, laser cytometry, 2 h.
In assay [14] the target is 3',5'-cyclic-AMP phosphodiesterase 4B (Homo sapiens) (UniProt Q07343). In words: qHTS Assay for Inhibitors of PDE-IV (AID 607; active = well fitted activation curve with a large enough effect in the main read-out, with a control signal flat, not every such curve was filed as active; note: % of control where 0% means no effect). The note with it: HEK293 ACTOne CNG channel cells, membrane potential fluorescence; series mostly up to 22.9 µM. An outline of the steps: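 ACTOne HEK293 cells carry a modified cAMP-gated CNG channel and express endogenous PDE4; plated 1000 cells/well, compounds up to 22.9 uM final. Membrane-potential dye fluorescence (ex 535/em 590) was read; parental cells received 10 uM forskolin + 100 uM RO 20-1724.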
3',5'-cyclic-AMP phosphodiesterase 4B (Homo sapiens), sequence (Q07343 whole entry, looked up): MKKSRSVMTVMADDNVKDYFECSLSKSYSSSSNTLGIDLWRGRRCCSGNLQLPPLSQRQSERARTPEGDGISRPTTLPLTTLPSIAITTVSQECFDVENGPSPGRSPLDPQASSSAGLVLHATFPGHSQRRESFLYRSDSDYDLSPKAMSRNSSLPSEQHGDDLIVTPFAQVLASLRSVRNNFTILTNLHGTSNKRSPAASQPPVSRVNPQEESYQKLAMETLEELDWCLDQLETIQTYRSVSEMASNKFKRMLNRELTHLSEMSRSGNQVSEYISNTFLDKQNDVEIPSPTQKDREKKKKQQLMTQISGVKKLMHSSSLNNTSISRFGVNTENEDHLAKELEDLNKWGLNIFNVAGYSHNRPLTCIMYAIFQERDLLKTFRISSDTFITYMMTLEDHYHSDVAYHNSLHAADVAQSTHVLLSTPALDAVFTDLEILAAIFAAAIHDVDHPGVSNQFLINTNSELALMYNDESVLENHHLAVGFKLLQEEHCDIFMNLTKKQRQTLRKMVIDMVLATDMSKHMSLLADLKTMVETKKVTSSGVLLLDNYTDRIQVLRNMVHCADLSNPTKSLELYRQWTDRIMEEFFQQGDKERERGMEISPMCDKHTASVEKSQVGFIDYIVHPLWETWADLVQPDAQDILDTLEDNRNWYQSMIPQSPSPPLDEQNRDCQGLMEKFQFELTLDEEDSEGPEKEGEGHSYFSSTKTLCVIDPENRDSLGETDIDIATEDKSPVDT

The nature of assay [15]: AP1 Signaling Pathway (AID 357; active = well fitted curve in either direction with a large enough effect, not every such curve was filed as active; note: % is set by controls: 0 for no effect and ±100 for the full control effect). The settings on record: ME-180 (cervical carcinoma) AP-1-bla reporter, EGF-induced, beta-lactamase ratio, 5 h; at 38 µM (top of the series). A digest of the protocol:
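AP-1-bla ME-180 cells with beta-lactamase reporter under AP-1 response element, stimulated with EC50 EGF; compounds titrated, 5 hours at 37 degrees Celsius. CCF4 read at 460/530 nm ratio; positive and negative modulators judged by AC50.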

Assay [16] is described as follows: NFAT Signaling Pathway (AID 444; active = well fitted curve in either direction with a large enough effect, not every such curve was filed as active;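 note: carbachol stimulus at about its EC50 of 1 µM final; % is set by controls: 0 for no effect and ±100 for the full control effect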). The note with it: Jurkat NFAT-bla M1, carbachol, beta-lactamase ratio, 5 h; at 38 µM (top of the series) unless noted. A digest of the protocol: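 Read-out: CCF4 FRET ratio (460 nm/530 nm) after 1 h RT dye loading, used for %activity and AC50 from titration series. Cells: Jurkat NFAT-β-lactamase/M1 line, treated with compound plus 1 uM carbachol for 5 h, 37 °C.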

A number with no mark means an inactive call. Records with an inconclusive call do not appear. Calls of active or inactive are those of the source. Unless noted, calls come from the whole dose curve; as a rule, active = well fitted curve in the direction sought with a large enough effect; inconclusive = small, poorly fitted or top-dose-only effect, or another doubt; inactive = no such curve, though single readings can be large; an effect the other way counts as inactive or inconclusive. Where only a bound is given, the exact number is not on record here.

Glucocorticoid receptor (Homo sapiens), sequence (P04150 whole entry, looked up): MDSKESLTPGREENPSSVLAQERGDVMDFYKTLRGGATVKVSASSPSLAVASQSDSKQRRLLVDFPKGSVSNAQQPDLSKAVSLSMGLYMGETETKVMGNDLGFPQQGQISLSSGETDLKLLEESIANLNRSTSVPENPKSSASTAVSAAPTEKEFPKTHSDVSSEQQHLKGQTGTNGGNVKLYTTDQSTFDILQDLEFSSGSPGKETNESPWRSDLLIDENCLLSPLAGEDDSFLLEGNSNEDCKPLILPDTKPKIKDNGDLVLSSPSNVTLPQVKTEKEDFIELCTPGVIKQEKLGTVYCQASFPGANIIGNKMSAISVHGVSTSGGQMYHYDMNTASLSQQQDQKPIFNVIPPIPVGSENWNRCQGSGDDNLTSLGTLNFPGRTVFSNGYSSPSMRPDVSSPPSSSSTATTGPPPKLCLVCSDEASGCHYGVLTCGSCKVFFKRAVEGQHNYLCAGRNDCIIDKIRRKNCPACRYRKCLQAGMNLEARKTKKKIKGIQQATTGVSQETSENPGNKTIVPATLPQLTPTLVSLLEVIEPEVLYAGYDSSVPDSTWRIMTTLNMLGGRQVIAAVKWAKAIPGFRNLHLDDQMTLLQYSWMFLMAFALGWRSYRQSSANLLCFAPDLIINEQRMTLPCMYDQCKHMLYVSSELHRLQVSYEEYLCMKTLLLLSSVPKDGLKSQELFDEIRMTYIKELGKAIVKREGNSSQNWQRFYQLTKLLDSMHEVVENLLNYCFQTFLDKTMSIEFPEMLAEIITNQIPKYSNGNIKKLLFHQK

In the case of `Nc1ccc([N+](=O)[O-])cc1O`, the Potency is > 92 µM in [1]; > 92 µM in [2]; > 92 µM in [3]; > 92 µM in assay [4]; > 92 µM in assay [5]; 20 µM (active) in assay [7]. The Potency entry in [6], in assay [8], in assay [9], in assay [11] and in [12] was “inactive” throughout. Further, the activity change, negative = cytotoxicity in [10] is -10.2%.

For `N=C1N=C(N)c2cc3ccccc3cc21`, the Potency in assay [1] is 62.7 µM (active); in assay [2], 32.2 µM (active); in assay [5], 33.3 µM (active); in assay [8] it was 50.1 µM (active); in assay [9], 31.6 µM (active). Further, the Potency result in assay [6] was “inactive”. The results for the activity change, negative = cytotoxicity in [7] and in [10] were -134% (active) and -85.8% (active), respectively.

`CC(C)NC[C@H](O)COc1cccc2[nH]ccc12`: the Potency in [13] was > 46 µM. Also, the Potency entry in assay [6] is “inactive”. In [14], the molecule was called inactive.

As to `O=C(O)/C=C\C(=O)O`, the Potency in assay [1], in [2], in [3], in assay [4] and in assay [5] was > 92 µM each time. The Potency entry in assay [6], in [7], in assay [8], in assay [9], in [11] and in assay [12] was “inactive” in each case. For the same molecule, the activity change, negative = cytotoxicity in [10] was -6.17%.

On to `C#C[C@]1(O)CC[C@H]2[C@@H]3CCc4cc(O)ccc4[C@H]3CC[C@@]21C`, for which the Potency in assay [1] was > 92 µM; in assay [3], > 92 µM; in assay [5] it was 25.5 µM; in assay [9], 20 µM (active). Moreover, the Potency entry in assay [6], in assay [7], in assay [11] and in [12] was “inactive” in each case.

With `CN1CCC[C@H]1c1cccnc1`, the Potency in [1], in [2], in assay [3], in assay [4] and in assay [5] was > 92 µM in each case. Besides, the Potency result in assay [6], in assay [7], in [8], in assay [9], in assay [11] and in assay [12] was “inactive” each time. Besides, the activity change, negative = cytotoxicity in [10] is 3.04%.

On to `S=c1[nH]c2ccccc2s1`, for which the Potency in [1], in [2], in [3], in assay [4] and in [5] was > 92 µM each time. In addition, the Potency entry in assay [6], in assay [8], in assay [9], in assay [11] and in [12] was “inactive” throughout. The activity change, negative = cytotoxicity is -146% (active) in [7] and -20.5% in assay [10].

Turning to `O=C(O)c1cc(=O)c2ccccc2[nH]1`, the activity change, negative = inhibition was 5.32% in assay [15] and 13.2% in assay [16]. Moreover, the Potency entry in assay [6] was “inactive”. Moreover, in assay [14], the outcome was inactive.
